Experimental data reported in PubChem BioAssay (NCI).
About 83,000 compounds went through this panel and 20% of them were active in at least one assay; those are over-represented in the sample as a whole.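 48-hour exposure, single concentration, 96-well plates; percent growth endpoint where 0 means no net growth. Active: below 10.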 Active and inactive are the calls of the source.

tested on: IGROV1 ovarian; assay: NCI-60 one-dose screen, 48 h (100 = growth as untreated, 0 = no growth, -100 = all killed); conditions: 10 µM unless noted

**Q.** How did the growth turn out when `CCCc1cc(C(N)=S)ccn1` was run?
**A.** Its growth is 105% (inactive).

**Q.** With `C#CCn1cnc2cnc(Nc3cccc(NC(=O)CCl)c3)nc21` as the molecule, how does the growth read?
**A.** The growth was -38.1% [6.25 µM] (active).

**Q.** How did the growth turn out when `CC1=C2[C@@H](CC1)[C@]1(C)O[C@@](C3CC3)(C[C@H]1OC(=O)CO)[C@H]2OC(=O)/C=C/c1ccccc1` was run?
**A.** Its growth is 100% (inactive).

**Q.** Which growth does the source give for `CCCn1nc(C(=O)N2CCCCC2)c2c1CCC(N1CCC(c3ccncc3)CC1)C2` (stereo not drawn) here?
**A.** The growth was 113% (inactive).

**Q.** `Cc1c(O)c(O)cc2c3c(oc12)CC(c1ccc2c(c1)OCO2)CC3=O` (stereo not drawn) was tested. Which growth did it give?
**A.** The growth was 38.6% (inactive).

**Q.** Which growth does the source give for `COc1ccc(Nc2nn3c(SCC(=O)c4ccc(C)cc4)nnc3s2)cc1` here?
**A.** The growth was 91.4% (inactive).

**Q.** Which growth does the source give for `N#Cc1c(-c2cccc(F)c2)cc(-c2cccnc2)[nH]c1=O` here?
**A.** Its growth is 110% (inactive).

**Q.** With `O=[N+]([O-])c1ccc2[nH]c3nccc(NCc4cccc(Cl)c4)c3c2c1` as the molecule, how does the growth read?
**A.** The growth was 93.1% (inactive).
